High-throughput results from PubChem BioAssay.
CYP2C9 activ: increases human cytochrome P450 2C9 activity | P11712 | recombinant CYP2C9, luciferin-H conversion, luminescence; active compounds read high; factor 1 = untreated enzyme, 0 = blocked | activation factor at 5 µM | hit rate 1.4% among 96,000;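 active = activation factor of 2 or more for CYP2C9 at a 5 µM dose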;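 note: 0 = sulfaphenazole-blocked wells and 1 = vehicle-only wells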
Target sequence (P11712 whole entry, looked up): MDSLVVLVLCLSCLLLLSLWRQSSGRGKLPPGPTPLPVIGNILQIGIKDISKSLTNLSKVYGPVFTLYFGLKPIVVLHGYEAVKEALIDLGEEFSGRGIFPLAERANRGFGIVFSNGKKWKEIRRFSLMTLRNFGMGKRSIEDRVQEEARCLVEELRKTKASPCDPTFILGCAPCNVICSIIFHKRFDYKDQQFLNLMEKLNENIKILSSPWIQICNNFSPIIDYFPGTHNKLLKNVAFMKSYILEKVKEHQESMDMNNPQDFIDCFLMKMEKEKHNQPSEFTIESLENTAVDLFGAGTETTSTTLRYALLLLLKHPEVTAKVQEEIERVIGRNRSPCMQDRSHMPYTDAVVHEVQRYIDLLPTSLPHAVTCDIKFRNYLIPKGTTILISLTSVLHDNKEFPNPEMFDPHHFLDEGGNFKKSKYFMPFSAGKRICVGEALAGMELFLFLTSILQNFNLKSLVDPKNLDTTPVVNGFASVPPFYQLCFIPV
PostGolgi ctrl: yeast control strain growth, post-Golgi counter-screen; efflux-deficient yeast background strain, growth absorbance A615, 16 h; inhibition, % at 10 µM; hit rate 5% among 98,000
CYP2C19 inh: human CYP2C19 inhibition; AID 778; inhibition, % at 5 µM; hit rate 21% among 96,000; CYP2C19 Supersomes, luciferin-H EGE luminescence, 30 min; P33261;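 active = CYP2C19 inhibition above a set limit at 5 µM in the primary screen, cut at about 50% in these data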;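 note: plate controls were negative control wells for no effect and 2.5 mM tranylcypromine positive control for full effect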
CYP2C9 inhib: human CYP2C9 inhibition; P11712; CYP2C9 Supersomes, luciferin-H conversion, luminescence; inhibition, % at 5 µM; hit rate 20% among 96,000;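 active = blocking of liver enzyme CYP2C9 beyond about 50% at 5 µM, limit read from the data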
PostGolgi yeast: growth inhibition of a yeast mutant, post-Golgi transport screen; post-Golgi transport phenotypic cell assay; inhibition, % at 10 µM; hit rate 0.9% among 98,000;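 note: yeast cells grown in 1536-well plates; yeast grown about 18 h at 30C before absorbance read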
CYP2C19 activ: cytochrome P450 2C19 (human) activation; recombinant CYP2C19, luciferin-H EGE luminescence; active compounds read high; 0 = fully inhibited enzyme, 1 = untreated enzyme; activation factor at 5 µM; 96,000 tested, under 10 active; AID 1025;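 active = activation factor of at least 2 at 5 µM in the primary screen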;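 note: 0 = wells with 2.5 mM tranylcypromine and 1 = vehicle-only wells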
* = called active by the depositor; · = no result given. Shown are actives, neighbours in structure and some others; about 32% of the full set was active somewhere. Cut-off read from the data, not from the text of the source, unless noted: active = inhibition above about 30%; inactive = the rest.

SMILES	CYP2C9 activ	PostGolgi ctrl	CYP2C19 inh	CYP2C9 inhib	PostGolgi yeast	CYP2C19 activ
Cn1c(=O)c2c(ncn2CCN(CCO)Cc2ccccc2)n(C)c1=O	1.1	10	-6	-10	19	1.1
Cc1ccnc(N2CCC(C(=O)NCc3ccc4c(c3)OCO4)CC2)n1	0.3	8	45	66*	2	0.6
Nc1nc(SCc2ccc(Cl)cc2Cl)n[nH]1	0.8	15	73*	20	-6	0.3
Cc1cc(C)cc(NC(=O)CCc2nc3ccccc3[nH]2)c1	1.3	21	1	-29	-18	1
Cc1ccc(OC(=O)c2cccc(C(=O)Oc3ccc(C)cc3)n2)cc1	1.2	2	-16	-16	6	1.2
Cc1oc2c(c1C(=O)NCCCC(=O)O)CCCC2	0.9	2	-3	6	-4	1
COCN(C#N)c1nc(OC)nc(OC)n1	1	3	-1	-2	-6	1
CC1(C)CC(=O)C(C=NC2CCCCC2)=C(O)C1	0.8	-4	30	21	-6	0.7
Cc1ccccc1NC(=O)c1ccccc1NC(=O)c1ccco1	0.5	11	18	50	0	0.8
C=CCNc1oc(COc2ccc(C)cc2)nc1C#N	0.7	-1	65*	27	24	0.3
Cc1ccccc1Cn1c2ccccc2c2cn[nH]c(=O)c21	0.8	24	24	17	2	0.8
O=C(NCCCn1ccnc1)c1cc(C(=O)C2CC2)c[nH]1	0.4	8	56*	61*	17	0.4
Cc1c(Cl)cccc1NC(=O)c1cc(C2CC2)on1	1.2	4	84*	-20	-7	0.2
CS(=O)(=O)Nc1ccccc1C(=O)NCc1ccco1	0.5	5	25	49	-9	0.8
COc1ccc(S(=O)(=O)Nc2ccccc2SC)cc1C	2*	36*	99*	-104	1	0
CCOC(=O)c1c(C)[nH]c2cc(Br)c(OC)cc12	0.6	20	41	40	-5	0.6
O=C(Oc1cccc2c(O)cccc12)c1ccccc1	0.3	16	84*	73*	-9	0.2
Cc1cccc(N2CCN(C(=O)Cn3sc4nc(C)cc(C)c4c3=O)CC2C)c1 (centres undefined)	0.5	6	26	54*	23	0.7
CC(C)n1c(=NC(=O)c2ccco2)c(C#N)cc2c(=O)n3ccccc3cc21	·	-12	·	·	0	·
CC1C(C#N)=C(N)OC2=C1C(=O)CC(C)(C)C2 (centres undefined)	0.9	-3	8	11	19	0.9
Cc1ccccc1NC(=O)Cn1cnc2c(oc3ccccc32)c1=O	0.4	4	64*	59*	1	0.4
CCOC(=O)c1c(-c2ccccc2)csc1NC(=O)c1ccc(N2C(=O)CCC2=O)cc1	0.5	-1	15	50*	4	0.8
O=C(CSc1ccc(Cl)cc1)Nc1ccc(N2CCN(C(=O)c3ccco3)CC2)cc1	0.4	29	45	64*	-2	0.6
COc1ccc(N2CCN(c3cc(=O)n(Cc4ccc(F)cc4)c(=O)[nH]3)CC2)cc1	1.1	8	-12	-14	-11	1.1
CC1=C(C(=O)OCC(C)C)C(c2cccc(F)c2)N2C(=O)C(C)SC2=N1 (centres undefined)	0.3	22	75*	75*	3	0.3
SMILES	CYP2C9 activ	PostGolgi ctrl	CYP2C19 inh	CYP2C9 inhib	PostGolgi yeast	CYP2C19 activ
CCc1nnc(NC(=O)CSc2nnc(CNc3cccc(Cl)c3)n2CC)s1	0.5	-5	12	48	18	0.9
CSCCC(NC(=O)c1cncc(Br)c1)C(=O)O (centres undefined)	0.9	2	17	15	0	0.8
COc1ccc(NC(C)=O)cc1NC(C)C(=O)Nc1ccccc1F (centres undefined)	0.9	6	24	8	1	0.8
CC(C)CN(C#N)c1nc(N2CCOCC2)nc(N2CCOCC2)n1	0.5	9	20	51*	1	0.8
O=c1c2ccccc2nc2n1CCC2	0.7	2	13	29	4	0.9
Cc1cccc(N2CCN(C(=O)CN3CCOc4ccccc43)CC2C)c1 (centres undefined)	0.5	6	94*	54*	5	0.1
Cc1ccccc1N(CC(=O)NC1CCCC1)C(=O)CS(=O)CC(=O)Nc1ccc2c(c1)OCO2 (centres undefined)	0.1	21	22	90*	4	0.8
CCCCC(=O)NC1=NC(=O)C(C)(C)S1	1.1	7	-8	-8	-1	1.1
COC(=O)c1ccc(CSc2ncnc3c2nnn3-c2ccc(OC)cc2)o1	0.4	8	52*	56*	-4	0.5
c1ccc(CN(Cc2ccco2)C(c2ccncc2)c2nnnn2C2CCCC2)cc1 (centres undefined)	0	21	98*	98*	1	0
CCCCCCCOC(=O)c1ccc(OC(=O)c2cccnc2)cc1	0.8	7	13	17	0	0.9
Cc1ccc(C(=O)c2c[nH]c(C(=O)NCc3cccnc3)c2)cc1	0.8	0	24	24	-7	0.8
O=C1OCCC1N1C(=O)c2ccccc2S1(=O)=O (centres undefined)	1	-12	-8	-2	0	1.1
Cc1ccc(OCc2nc(C#N)c(NCc3ccc4c(c3)OCO4)o2)cc1	0	31*	98*	99*	1	0
OCCOCCNc1ncnc2sc(-c3ccccc3)cc12	0.4	17	64*	59*	5	0.4
COC(=O)c1ccc(NC(=O)c2ccc(N(C)S(C)(=O)=O)cc2)cc1	0.9	-8	1	5	-13	1
CC(=O)c1sc2nc(-c3cccs3)cc(C(F)(F)F)c2c1N	0.3	5	58*	67*	3	0.4
Cc1cc(O)c2c(-c3ccccc3)cc(=O)oc2c1	0.2	14	52*	76*	9	0.5
CCOC(=O)c1c(NC(=O)c2nc3n(n2)C(C(F)F)CC(C)N3)sc2c1CCCC2 (centres undefined)	0.6	-2	19	38	-1	0.8
O=C(NCC1CCCCC1)C1CCCN(C(=O)NC2CCCCC2)C1 (centres undefined)	0.8	2	6	16	-4	0.9
Cc1ccc(-c2ccc(S(=O)(=O)N3CCN(C)CC3)cc2)cc1	0.5	4	16	52*	3	0.8
COc1ccc(NC(=O)COC(=O)c2ccc(Br)o2)cc1OC	0.9	8	16	8	0	0.8
Cc1cc(C(=O)Nc2ccccc2)c(C)o1	0.8	2	61*	20	-5	0.4
CCOC(=O)N1CCN(C(=O)CCSc2ccc(C)cc2)CC1	·	6	·	·	4	·
